Inconclusive results are not listed. The source made the active and inactive calls.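 How the source made its calls, unless noted: active means GFP signal, as percent of the solvent control, above the screen mean plus 3 SD, about 149; inconclusive means no reading because the compound's own fluorescence upset strain identification; inactive means the rest.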
How the values were obtained:
[1] = yeast TOR pathway RPL19A-GFP modulators, primary screen, cell-based, S. cerevisiae, multiplex flow cytometry (AID 1862; in the data active means percent of DMSO control GFP below about 86%;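 further: lower values mimic rapamycin by blocking the RPL19A rise seen in DMSO cells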); conditions: S. cerevisiae RPL19A-GFP strain, flow cytometry fluorescence, 3 h; at 10 µM; stronger effect = lower value
[2] = modulators of MEP2-GFP levels in yeast, primary screen, S. cerevisiae, multiplex flow cytometry (AID 1867;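 active means GFP response, as percent of the DMSO control, above the screen-wide mean plus 3 SD, about 139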;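 further: median GFP channel fluorescence of barcode-gated MEP2-GFP cells measured by flow cytometry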); conditions: S. cerevisiae MEP2-GFP strain, 3 h, at 10 µM, stronger effect = higher value, 100% means same as DMSO wells
[3] = modulators of CIT2-GFP expression in yeast, primary screen, S. cerevisiae, GFP fusion, multiplex flow cytometry (AID 1870;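 active means percent response above a set limit, the screen-wide mean plus 3 SD, cut at about 130% in these data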;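 further: barcoded CIT2-GFP strain pooled with four other GFP strains with rapamycin as positive control; median GFP fluorescence per well over plate mean of DMSO wells so 100% = DMSO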); conditions: 3 h, at 10 µM, stronger effect = higher value
[4] = modulators of LAP4-GFP expression in yeast, primary screen, S. cerevisiae, multiplex flow cytometry (AID 1873); conditions: 3 h, at 10 µM, stronger effect = higher value
[5] = modulators of AGP1-GFP expression in yeast TOR pathway, primary screen, cell-based, multiplex flow cytometry, S. cerevisiae (AID 1887;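 active means GFP signal above the screen-wide mean plus 3 SD, that is over about 124.5% of the solvent control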;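 further: AGP1-GFP fusion strain of S. cerevisiae within a five-strain barcoded multiplex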); conditions: 3 h, at 10 µM, stronger effect = higher value
[6] = inhibitors of CD8+ T cell-vesicle binding, pilot screen, LFA-1/ICAM-1 modulator project, MLPCN validation set, flow cytometry (AID 2523;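 active means response below a set limit, under 55% cells CD8-positive and vesicle-bound, and CD8 cells' 90th-percentile brightness under 279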;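 on vesicle binding response: mean PE anti-B7-1 fluorescence of CD8+ cells relative to row control; 100% = QL9-loaded vesicles with DMSO vehicle in the same plate row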); conditions: 2C mouse CD8+ T cells, at 7 µM, stronger effect = lower value; double positive events: measured here: CD8+/vesicle+ event percentage
[7] = target: Integrin beta-1 (Homo sapiens) + Integrin alpha-4 (Homo sapiens) (UniProt P13612+P05556); test: inhibition of HUTS-21 binding to VLA-4, pilot screen, VLA-4 allosteric modulator project, U937 cells, HUTS-21 mAb, flow cytometry, validation set (AID 2674;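 active means inhibition above 50%, about 3 SD of the validation set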;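 further: antibody binding induced by the VLA-4 ligand LDV present at three times its Kd; 0% = LDV ligand with antibody and no compound and 100% = antibody without LDV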); conditions: HUTS-21 LIBS mAb binding, at 6.7 µM, stronger effect = higher value, binding induced by LDV ligand
Chain of Integrin beta-1 (Homo sapiens) + Integrin alpha-4 (Homo sapiens) (P05556 whole entry, looked up): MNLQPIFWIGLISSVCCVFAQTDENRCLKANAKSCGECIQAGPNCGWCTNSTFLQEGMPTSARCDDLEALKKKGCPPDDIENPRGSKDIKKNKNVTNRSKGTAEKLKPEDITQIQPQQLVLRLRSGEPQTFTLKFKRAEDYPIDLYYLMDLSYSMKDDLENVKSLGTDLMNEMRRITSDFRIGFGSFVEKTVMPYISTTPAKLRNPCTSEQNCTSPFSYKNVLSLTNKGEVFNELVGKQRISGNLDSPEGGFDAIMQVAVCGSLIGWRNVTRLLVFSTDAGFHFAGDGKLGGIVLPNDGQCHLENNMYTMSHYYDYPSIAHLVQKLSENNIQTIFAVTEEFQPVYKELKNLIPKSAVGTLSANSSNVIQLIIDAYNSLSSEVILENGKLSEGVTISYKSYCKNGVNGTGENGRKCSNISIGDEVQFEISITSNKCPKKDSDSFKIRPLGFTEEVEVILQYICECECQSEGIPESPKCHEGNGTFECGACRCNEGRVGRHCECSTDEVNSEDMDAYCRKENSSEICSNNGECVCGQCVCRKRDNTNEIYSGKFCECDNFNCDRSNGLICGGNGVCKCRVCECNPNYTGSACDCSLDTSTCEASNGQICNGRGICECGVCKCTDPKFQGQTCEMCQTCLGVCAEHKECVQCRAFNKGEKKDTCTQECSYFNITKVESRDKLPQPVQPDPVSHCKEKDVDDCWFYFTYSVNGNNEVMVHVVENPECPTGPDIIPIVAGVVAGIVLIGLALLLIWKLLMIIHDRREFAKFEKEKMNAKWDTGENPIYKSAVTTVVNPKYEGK
Chain of Integrin beta-1 (Homo sapiens) + Integrin alpha-4 (Homo sapiens) (P13612 whole entry, looked up): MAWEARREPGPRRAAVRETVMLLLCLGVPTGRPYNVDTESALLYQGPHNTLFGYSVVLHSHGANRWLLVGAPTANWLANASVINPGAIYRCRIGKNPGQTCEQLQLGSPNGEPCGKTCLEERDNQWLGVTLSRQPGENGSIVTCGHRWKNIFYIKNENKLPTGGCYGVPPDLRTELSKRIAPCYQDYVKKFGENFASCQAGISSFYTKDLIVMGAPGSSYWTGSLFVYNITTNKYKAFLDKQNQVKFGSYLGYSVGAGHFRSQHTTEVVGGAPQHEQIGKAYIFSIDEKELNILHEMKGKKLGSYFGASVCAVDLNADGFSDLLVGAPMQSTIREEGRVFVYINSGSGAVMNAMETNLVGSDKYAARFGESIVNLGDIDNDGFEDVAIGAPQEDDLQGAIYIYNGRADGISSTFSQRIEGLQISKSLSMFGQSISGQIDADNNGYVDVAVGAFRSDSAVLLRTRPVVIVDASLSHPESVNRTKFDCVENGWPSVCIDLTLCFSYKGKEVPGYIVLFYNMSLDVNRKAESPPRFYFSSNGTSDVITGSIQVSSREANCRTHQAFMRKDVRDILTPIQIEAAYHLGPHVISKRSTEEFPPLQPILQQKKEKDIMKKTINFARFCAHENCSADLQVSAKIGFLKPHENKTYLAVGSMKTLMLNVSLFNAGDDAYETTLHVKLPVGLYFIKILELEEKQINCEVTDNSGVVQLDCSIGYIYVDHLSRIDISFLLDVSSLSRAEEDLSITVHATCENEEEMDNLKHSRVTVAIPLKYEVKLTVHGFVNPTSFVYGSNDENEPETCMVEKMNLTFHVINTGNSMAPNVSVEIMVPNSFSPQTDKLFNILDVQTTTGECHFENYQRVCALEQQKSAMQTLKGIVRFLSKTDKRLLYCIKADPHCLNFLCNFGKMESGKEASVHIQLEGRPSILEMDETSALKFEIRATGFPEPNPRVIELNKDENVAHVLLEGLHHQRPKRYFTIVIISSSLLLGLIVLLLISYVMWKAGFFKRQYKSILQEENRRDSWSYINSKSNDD

[8] = superoxide lowering in aged yeast cells, pilot screen, validation compound set (AID 2706;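 active means superoxide response below 65% of plate, a cut near 3 SD across the whole screen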;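 further: yeast exposed to compound for one week at 30 degrees C before staining; 100% = mean of all compound wells on the same plate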); conditions: S. cerevisiae aging, superoxide DHE fluorescence; at 10 µM; stronger effect = lower value
[9] = target: Beta-adrenergic receptor kinase 1 (Homo sapiens) (UniProt P25098); test: GRK2 binders displacing RNA aptamer, biochemical, validation, human GRK2, bead flow cytometry (AID 488806;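 active means aptamer binding inhibition above 30%, about 3 SD of noise from non-fluorescent compounds; inactive means inhibition at or below 30%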); conditions: bead-bound GRK2, FAM-aptamer displacement, at 10 µM, stronger effect = higher value
Chain of Beta-adrenergic receptor kinase 1 (Homo sapiens) (P25098 whole entry, looked up): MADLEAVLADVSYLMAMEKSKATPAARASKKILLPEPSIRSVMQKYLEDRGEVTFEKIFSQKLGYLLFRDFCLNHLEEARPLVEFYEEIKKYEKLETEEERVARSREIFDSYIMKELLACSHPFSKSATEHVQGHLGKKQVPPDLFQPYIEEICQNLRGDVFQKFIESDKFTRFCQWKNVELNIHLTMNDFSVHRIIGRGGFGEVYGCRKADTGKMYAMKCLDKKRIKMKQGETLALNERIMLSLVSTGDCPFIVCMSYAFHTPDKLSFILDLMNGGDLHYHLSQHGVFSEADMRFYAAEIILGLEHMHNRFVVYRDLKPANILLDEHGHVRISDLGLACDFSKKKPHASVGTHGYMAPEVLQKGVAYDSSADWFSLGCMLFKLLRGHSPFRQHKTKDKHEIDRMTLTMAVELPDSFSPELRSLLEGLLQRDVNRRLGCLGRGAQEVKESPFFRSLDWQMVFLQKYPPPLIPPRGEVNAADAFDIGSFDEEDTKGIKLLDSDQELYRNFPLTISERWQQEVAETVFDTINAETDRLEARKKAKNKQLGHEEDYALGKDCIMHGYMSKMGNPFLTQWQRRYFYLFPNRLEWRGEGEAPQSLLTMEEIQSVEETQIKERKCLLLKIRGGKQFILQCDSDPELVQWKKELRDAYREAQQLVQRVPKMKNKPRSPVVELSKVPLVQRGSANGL

[10] = target: Beta-2 adrenergic receptor (Homo sapiens) (UniProt P07550); test: beta2AR agonists driving receptor internalization, pilot screen, cell-based, FAP fluorogen, flow cytometry, validation set (AID 504459;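 active means percent response above 42, roughly 3 SD of non-fluorescent test compounds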;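 further: agonist-driven loss of surface beta2AR via internalization measured by FAP dye flow cytometry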); conditions: Am2.2-beta2AR cells, FAP surface receptor flow cytometry; at 10 µM; stronger effect = higher value
Chain of Beta-2 adrenergic receptor (Homo sapiens) (P07550 whole entry, looked up): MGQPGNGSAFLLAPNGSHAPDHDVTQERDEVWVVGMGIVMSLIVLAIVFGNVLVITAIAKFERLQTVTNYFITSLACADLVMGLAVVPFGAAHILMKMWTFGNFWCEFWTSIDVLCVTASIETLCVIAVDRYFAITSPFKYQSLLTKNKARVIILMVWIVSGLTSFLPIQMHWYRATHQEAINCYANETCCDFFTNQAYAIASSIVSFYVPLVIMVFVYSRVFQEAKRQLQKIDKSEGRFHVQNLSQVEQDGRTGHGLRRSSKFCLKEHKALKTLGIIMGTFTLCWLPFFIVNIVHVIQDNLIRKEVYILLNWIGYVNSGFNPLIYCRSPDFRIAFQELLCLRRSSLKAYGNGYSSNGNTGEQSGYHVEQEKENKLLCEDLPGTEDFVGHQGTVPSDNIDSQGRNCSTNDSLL

[11] = target: AP-2 complex subunit beta (Homo sapiens) (UniProt P63010); test: inhibitors of arrestin peptide binding to AP2, pilot screen, biochemical, validation set, GST-AP2 beads, flow cytometry (AID 504541;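 active means inhibition above 54%, about 3 SD of non-fluorescent compounds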;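 further: AP2 carries R879A mutation and is captured from E. coli lysate; bead-bound FITC arrestin peptide fluorescence measuring arrestin peptide binding to AP2; 0% = DMSO wells and 100% = excess unlabeled arrestin peptide control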); conditions: FITC arrestin peptide, at 10 µM, stronger effect = higher value, AP2 beta2 appendage fragment, R879A mutant
Chain of AP-2 complex subunit beta (Homo sapiens) (P63010 whole entry, looked up, the tested form may be a part, one chain of several): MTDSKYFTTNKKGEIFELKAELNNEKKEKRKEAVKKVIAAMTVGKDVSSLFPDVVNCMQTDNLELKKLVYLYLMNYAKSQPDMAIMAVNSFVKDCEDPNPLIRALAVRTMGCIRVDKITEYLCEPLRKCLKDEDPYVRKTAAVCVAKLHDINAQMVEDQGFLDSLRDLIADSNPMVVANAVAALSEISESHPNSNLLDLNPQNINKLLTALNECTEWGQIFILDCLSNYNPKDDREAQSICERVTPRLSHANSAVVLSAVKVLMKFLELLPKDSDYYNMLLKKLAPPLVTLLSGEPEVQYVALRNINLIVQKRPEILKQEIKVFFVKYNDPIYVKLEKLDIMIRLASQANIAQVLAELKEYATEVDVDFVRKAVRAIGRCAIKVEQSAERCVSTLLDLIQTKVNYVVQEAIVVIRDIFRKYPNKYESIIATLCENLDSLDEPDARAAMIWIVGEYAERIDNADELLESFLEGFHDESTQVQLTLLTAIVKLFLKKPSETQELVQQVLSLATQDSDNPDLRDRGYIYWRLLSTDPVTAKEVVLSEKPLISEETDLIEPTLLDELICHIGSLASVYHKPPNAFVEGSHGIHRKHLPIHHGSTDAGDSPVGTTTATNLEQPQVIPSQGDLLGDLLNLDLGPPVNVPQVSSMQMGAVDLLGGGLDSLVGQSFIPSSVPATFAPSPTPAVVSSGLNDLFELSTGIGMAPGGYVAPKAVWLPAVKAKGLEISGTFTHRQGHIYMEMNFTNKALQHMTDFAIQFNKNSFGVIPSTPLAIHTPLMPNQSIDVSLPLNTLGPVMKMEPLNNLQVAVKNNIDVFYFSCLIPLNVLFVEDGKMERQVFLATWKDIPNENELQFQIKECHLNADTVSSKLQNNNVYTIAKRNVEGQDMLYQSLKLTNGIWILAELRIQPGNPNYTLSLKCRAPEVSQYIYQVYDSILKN

[12] = yeast V-ATPase proton transport modulators, S. cerevisiae, pHLuorin, HTS validation (AID 504600; in the data active means response above about 15%;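 further: plate controls were DMSO for no effect and reference compound for full effect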); conditions: S. cerevisiae pHLuorin cytosolic pH, at 10 µM, stronger effect = higher value
[13] = test system: anti-desmoglein-3 scFv antibody binding to human DSG3; test: inhibitors of anti-DSG3 scFv binding to DSG3, pilot screen, biochemical, validation compound set, bead-based, flow cytometry (AID 588368;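 active means binding below the plate cutoff, the plate median minus 3 SD, with a reading above zero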;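 further: signal is the median channel fluorescence of bead-bound GFP antibody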); conditions: Protein G beads, DSG3-Fc, scFv-GFP binding, at 10 µM, stronger effect = lower value
[14] = inhibitors of fungal efflux pumps CDR1, CDR2, MDR1, pilot screen, validation compound set, multiplex, phenotypic (AID 588506;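 active means efflux inhibition above 0.42, the validation set average plus 4 SD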;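 further: Nile Red retained in cells so higher fluorescence means more efflux inhibition; 0 = negative control wells and 1 = enniatin B 25 µM full block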); conditions: S. cerevisiae pump-expressing triplex, Nile Red efflux flow cytometry; at 10 µM; stronger effect = higher value; the pumps come from Candida albicans
[15] = target: ATP-binding cassette sub-family B member 6 (Homo sapiens) (UniProt Q9NP58); test: ABCB6 transporter inhibitors, pilot screen, K562-ABCB6 cells, flow cytometry, validation set (AID 588550;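 active means inhibition above the screen-wide mean plus 3 SD, about 51%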;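 further: 0% = DMSO wells and 100% = benzethonium chloride 70 µM positive control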); conditions: K562-ABCB6 porphyrin accumulation, 1 h, at 10 µM, stronger effect = higher value
Chain of ATP-binding cassette sub-family B member 6 (Homo sapiens) (Q9NP58 whole entry, looked up): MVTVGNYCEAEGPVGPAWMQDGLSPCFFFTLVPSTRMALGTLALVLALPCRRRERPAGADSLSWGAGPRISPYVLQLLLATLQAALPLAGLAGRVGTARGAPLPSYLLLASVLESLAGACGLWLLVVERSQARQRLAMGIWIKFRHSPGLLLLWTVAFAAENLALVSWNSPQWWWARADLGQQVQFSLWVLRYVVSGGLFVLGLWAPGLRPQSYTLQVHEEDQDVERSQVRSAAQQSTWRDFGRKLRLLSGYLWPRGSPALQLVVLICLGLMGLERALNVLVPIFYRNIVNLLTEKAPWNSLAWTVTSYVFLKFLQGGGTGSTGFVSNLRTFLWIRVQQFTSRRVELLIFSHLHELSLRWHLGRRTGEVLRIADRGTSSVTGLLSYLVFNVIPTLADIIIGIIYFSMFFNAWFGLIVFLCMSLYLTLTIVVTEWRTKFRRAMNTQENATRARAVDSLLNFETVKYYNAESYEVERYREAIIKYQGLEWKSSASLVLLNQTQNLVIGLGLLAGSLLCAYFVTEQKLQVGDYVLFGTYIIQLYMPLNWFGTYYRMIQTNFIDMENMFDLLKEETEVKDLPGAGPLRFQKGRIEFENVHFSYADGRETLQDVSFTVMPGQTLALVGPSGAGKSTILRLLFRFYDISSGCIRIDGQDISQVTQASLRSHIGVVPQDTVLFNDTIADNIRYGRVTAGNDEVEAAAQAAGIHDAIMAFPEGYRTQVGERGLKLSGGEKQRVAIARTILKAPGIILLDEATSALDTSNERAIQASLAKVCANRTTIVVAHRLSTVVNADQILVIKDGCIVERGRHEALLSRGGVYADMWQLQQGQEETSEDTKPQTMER

[16] = promoters of myeloid differentiation in arrested cells, primary screen, cell-based, GFP/MAC1 double positive, flow cytometry, validation set (AID 588685;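 active means differentiation response of at least 50%, scaled between solvent and reference control, from cells with both markers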;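 further: compound exposure lasts four days before antibody staining and flow analysis; 0% = DMSO wells and 100% = 5 µM fulvestrant positive control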); conditions: ER-HoxA9 marrow cells, stronger effect = higher value, normalized: vehicle 0, fulvestrant 100

O=c1nc2n(c3c1oc1ccccc13)Cc1ccccc1-2
percent of DMSO control GFP [1]: 100% (inactive) | GFP response vs DMSO [2]: 105% (inactive) | percent response of DMSO control [3]: 104% (inactive) | GFP response vs DMSO [4]: 105% (inactive) | GFP response, % of DMSO [5]: 108% (inactive) | double positive events [6]: 56.6% | vesicle binding response [6]: 142% (inactive) | inhibition [7]: -3.77% (inactive) | superoxide response (% of plate) [8]: 93.6% (inactive) | aptamer binding inhibition [9]: -1% (inactive) | response [10]: -25.7% (inactive) | inhibition [11]: -6.48% (inactive) | response [12]: -0.9% (inactive) | binding (% of control) [13]: 99.6% (inactive) | efflux inhibition (fraction of control) [14]: -0.3 (inactive) | inhibition [15]: -3% (inactive) | differentiation response [16]: -6.03% (inactive)

OCC1CCN(Cc2cn(Cc3ccccc3)nc2-c2cc3ccccc3o2)CC1
percent of DMSO control GFP [1]: 106% (inactive) | GFP response vs DMSO [2]: 97.2% (inactive) | percent response of DMSO control [3]: 97.8% (inactive) | GFP response vs DMSO [4]: 79.5% (inactive) | GFP response, % of DMSO [5]: 102% (inactive) | double positive events [6]: 60.9% | vesicle binding response [6]: 203% (inactive) | inhibition [7]: 18.2% (inactive) | superoxide response (% of plate) [8]: 99.1% (inactive) | aptamer binding inhibition [9]: -3% (inactive) | response [10]: 21% (inactive) | inhibition [11]: 5.6% (inactive) | response [12]: -6.29% (inactive) | binding (% of control) [13]: 98.5% (inactive) | efflux inhibition (fraction of control) [14]: 0.52 (active) | inhibition [15]: 20% (inactive) | differentiation response [16]: 10% (inactive)

Cc1cnc(NC(=O)C2=C(O)c3ccccc3S(=O)(=O)N2C)s1
percent of DMSO control GFP [1]: 107% (inactive) | GFP response vs DMSO [2]: 112% (inactive) | percent response of DMSO control [3]: 88.4% (inactive) | GFP response vs DMSO [4]: 80.8% (inactive) | GFP response, % of DMSO [5]: 92.9% (inactive) | double positive events [6]: 65.2% | vesicle binding response [6]: 958% (inactive) | inhibition [7]: -6.68% (inactive) | superoxide response (% of plate) [8]: 109% (inactive) | aptamer binding inhibition [9]: 3% (inactive) | response [10]: 1.12% (inactive) | inhibition [11]: 8.13% (inactive) | response [12]: 1.87% (inactive) | binding (% of control) [13]: 93.7% (inactive) | efflux inhibition (fraction of control) [14]: 0.27 (inactive) | inhibition [15]: 14% (inactive) | differentiation response [16]: 12% (inactive)

Nc1nnc(CSCc2ccc(Cl)cc2Cl)s1
percent of DMSO control GFP [1]: 101% (inactive) | GFP response vs DMSO [2]: 98.7% (inactive) | percent response of DMSO control [3]: 105% (inactive) | GFP response vs DMSO [4]: 105% (inactive) | GFP response, % of DMSO [5]: 105% (inactive) | double positive events [6]: 58.8% | vesicle binding response [6]: 162% (inactive) | inhibition [7]: -11.8% (inactive) | superoxide response (% of plate) [8]: 95.2% (inactive) | aptamer binding inhibition [9]: -1% (inactive) | response [10]: -6.41% (inactive) | inhibition [11]: 5.12% (inactive) | response [12]: 3.83% (inactive) | binding (% of control) [13]: 112% (inactive) | efflux inhibition (fraction of control) [14]: 0.47 (active) | inhibition [15]: 0% (inactive) | differentiation response [16]: 10.1% (inactive)

CC(C)c1ccc(OCc2ccc(C(=O)O)o2)cc1
percent of DMSO control GFP [1]: 105% (inactive) | GFP response vs DMSO [2]: 102% (inactive) | percent response of DMSO control [3]: 109% (inactive) | GFP response vs DMSO [4]: 91.5% (inactive) | GFP response, % of DMSO [5]: 93.7% (inactive) | double positive events [6]: 87.7% | vesicle binding response [6]: 313% (inactive) | inhibition [7]: 11% (inactive) | superoxide response (% of plate) [8]: 107% (inactive) | aptamer binding inhibition [9]: 15% (inactive) | response [10]: 5.55% (inactive) | inhibition [11]: 2.53% (inactive) | response [12]: 13.4% (inactive) | binding (% of control) [13]: 98.3% (inactive) | efflux inhibition (fraction of control) [14]: -0.16 (inactive) | inhibition [15]: 2% (inactive) | differentiation response [16]: -7.5% (inactive)

COc1ccc(C(=O)Nc2ncc3c(n2)CC(C)CC3=O)cc1 (stereo not drawn)
percent of DMSO control GFP [1]: 98% (inactive) | GFP response vs DMSO [2]: 105% (inactive) | percent response of DMSO control [3]: 105% (inactive) | GFP response vs DMSO [4]: 110% (inactive) | GFP response, % of DMSO [5]: 104% (inactive) | double positive events [6]: 48.3% | vesicle binding response [6]: 83.7% (inactive) | inhibition [7]: -12.7% (inactive) | superoxide response (% of plate) [8]: 99.5% (inactive) | aptamer binding inhibition [9]: -2% (inactive) | response [10]: 2.81% (inactive) | inhibition [11]: 61.9% (active) | response [12]: -6.31% (inactive) | binding (% of control) [13]: 95.3% (inactive) | efflux inhibition (fraction of control) [14]: 0.01 (inactive) | inhibition [15]: 15% (inactive) | differentiation response [16]: -7.2% (inactive)

COc1ccc([C@H]2[C@H](C(=O)OC(C)(C)C)N3N=Cc4ccccc4C3C23C(=O)c2ccccc2C3=O)cc1OC (stereo partly drawn)
percent of DMSO control GFP [1]: 99.1% (inactive) | GFP response vs DMSO [2]: 106% (inactive) | percent response of DMSO control [3]: 97.7% (inactive) | GFP response vs DMSO [4]: 97.4% (inactive) | GFP response, % of DMSO [5]: 89.1% (inactive) | double positive events [6]: 49.9% | vesicle binding response [6]: 39.2% (active) | inhibition [7]: -45.5% (inactive) | superoxide response (% of plate) [8]: 103% (inactive) | aptamer binding inhibition [9]: -1% (inactive) | response [10]: 35.3% (inactive) | inhibition [11]: 61.9% (active) | response [12]: -3.19% (inactive) | binding (% of control) [13]: 96.8% (inactive) | efflux inhibition (fraction of control) [14]: -0.06 (inactive) | inhibition [15]: -27% (inactive) | differentiation response [16]: -13.6% (inactive)

Cc1ccnc2c1NC(=O)c1cccnc1N2C1CC1
percent of DMSO control GFP [1]: 102% (inactive) | GFP response vs DMSO [2]: 98.3% (inactive) | percent response of DMSO control [3]: 115% (inactive) | GFP response vs DMSO [4]: 98% (inactive) | GFP response, % of DMSO [5]: 99.4% (inactive) | double positive events [6]: 66.5% | vesicle binding response [6]: 295% (inactive) | inhibition [7]: 2.66% (inactive) | superoxide response (% of plate) [8]: 108% (inactive) | aptamer binding inhibition [9]: 4% (inactive) | response [10]: -1.22% (inactive) | inhibition [11]: -5.17% (inactive) | response [12]: 0.42% (inactive) | binding (% of control) [13]: 99.2% (inactive) | efflux inhibition (fraction of control) [14]: -0.17 (inactive) | inhibition [15]: 2% (inactive) | differentiation response [16]: 2.2% (inactive)

CN(C)CCC=C1c2ccccc2CCc2ccccc21
percent of DMSO control GFP [1]: 93.9% (inactive) | GFP response vs DMSO [2]: 105% (inactive) | percent response of DMSO control [3]: 93.9% (inactive) | GFP response vs DMSO [4]: 113% (inactive) | GFP response, % of DMSO [5]: 95.4% (inactive) | double positive events [6]: 60.1% | vesicle binding response [6]: 227% (inactive) | inhibition [7]: 6.4% (inactive) | superoxide response (% of plate) [8]: 101% (inactive) | aptamer binding inhibition [9]: 2% (inactive) | response [10]: -0.14% (inactive) | inhibition [11]: -8.77% (inactive) | response [12]: 6.98% (inactive) | binding (% of control) [13]: 101% (inactive) | efflux inhibition (fraction of control) [14]: -0.17 (inactive) | inhibition [15]: 6% (inactive) | differentiation response [16]: -24.8% (inactive)

From PubChem BioAssay
